From PubChem BioAssay
NADH enzymes = blocks coupling enzymes of NAD/NADH assays; coupled PK/LDH NADH assays, four targets; IC50, µM (doses to about 10 µM), for the others: at the highest dose inhibition; 65,000 tested, 0.02% active; AID 774;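 active = single-dose screening hits from any of four coupled enzyme assays that gave an IC50 when retested across doses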;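 note: the DPM-DC format reads NADH fluorescence rather than 340 nm absorbance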
Spn DPM-DC inh = inhibitors of Streptococcus pneumoniae diphosphomevalonate decarboxylase | purified DPM-DC, PK/LDH coupled NADH fluorescence | 65,000 tested, 0.49% active | calls only at 10 µM | AID 556;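 active = the 320 compounds with the highest percent inhibition in the single-dose primary screen, excluding strongly autofluorescent ones, cut at about 32% in these data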;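 note: kinetic rate of NADH fluorescence loss reporting ADP formed by the decarboxylase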
Autofluor 339 = intrinsic fluorescence of library compounds, ex339/em460 – biochemical, MLSMR library, data from DPM-DC assay, artefact control, profiling panel; compound autofluorescence, ex339/em460 nm, NADH buffer; active compounds read high; 1 = no-compound wells, NADH background; fluorescence fold increase at 10 µM; 65,000 tested, 5.5% active;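 active = at 10 µM, mean starting fluorescence two-fold or more over control wells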;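 note: signal is the first read of a kinetic run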
Spn MK inh = S. pneumoniae mevalonate kinase inhibition. purified MK, PK/LDH-coupled NADH absorbance 340 nm. inhibition, % at 10 µM. 65,000 tested, 0.48% active;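 active = ranked among the strongest by inhibition in the single 10 µM screen, a fixed top-ranked set picked for dose follow-up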
Spn PMK inh = blocks S. pneumoniae phosphomevalonate kinase. inhibition, % at 10 µM. 65,000 tested, 0.49% active. purified PMK, PK/LDH-coupled NADH absorbance 340 nm;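 active = top-ranked compounds by inhibition in the single 10 µM screen, taking a fixed number of the strongest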;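 note: 0% = full reaction with DMSO carrier and 100% = background rate without enzyme reaction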
A340 absorber = absorbance at 340 nm; compound absorbance at 340 nm, fold over control; fold change at 10 µM; AID 708; 65,000 tested, under 10 active;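 active = at 10 µM dose, initial 340 nm absorbance at least 2 fold that of control wells; inactive = change under 2 fold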;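 note: initial absorbance extrapolated from kinetic A340 decline of NADH oxidation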
An asterisk follows results filed as active; i = inactive; . = no result shown; + = active, no number. An excerpt weighted towards active compounds, which were near 6.5% of everything screened.

SMILES | NADH enzymes | Spn DPM-DC inh | Autofluor 339 | Spn MK inh | Spn PMK inh | A340 absorber
COc1ccc(N(CC(=O)Nc2cc(OC)ccc2OC)S(C)(=O)=O)cc1 | 17.0% | i | 1.15 | 51.0* | 0.0 | 1.03
CCOC(=O)c1oc2nc(C(C)C)c3c(c2c1N)CCC3 | 10.0% | . | 3.81* | 7.0 | 13.0 | 1.15
COC(=O)c1cc(-c2c(C)oc3cc(O)ccc3c2=O)c(C)o1 | 7.0% | . | 2.44* | 16.0 | 19.0 | 1.04
N=C1C(c2nc3ccccc3c(=O)[nH]2)=C(O)CN1CCO | 10.0% | i | 1.95 | 0.0 | 15.0 | 1.04
Cc1nn2c(-c3cccc(NC(=O)CSc4nc5ccccc5o4)c3)nnc2c2ccccc12 | 14.0% | i | 1.47 | 15.0 | 6.0 | 1.11
COc1ccc(N2CC(C)Cn3c2nc2c3c(=O)[nH]c(=O)n2C)cc1 (stereo not drawn) | 7.0% | i | 1.11 | 10.0 | 11.0 | 1.03
CC(=O)Nc1sc(C)c(C)c1C(=O)OC1CCOC1=O (stereo not drawn) | 0.0% | i | 1.18 | 0.0 | 0.0 | 1.05
COc1ccc(-c2nn(CC(=O)N(C)C)c(=O)c3ccccc23)cc1 | 8.0% | i | 1.13 | 12.0 | 7.0 | 1.02
CCCn1c(=NC(=O)c2ccncc2)c(C(=O)OCC)cc2c(=O)n3cccc(C)c3nc21 | 7.0% | i | 1.65 | 5.0 | 11.0 | 1.02
C=CCn1cc(C(=O)NCCCOCC)c(=O)c2cc(S(=O)(=O)N(CC)CC)ccc21 | 7.0% | i | 1.2 | 11.0 | 9.0 | 1.07
CCn1c(C)c(CCC(=O)O)c(=O)n2nc(-c3ccccc3OC)cc12 | 3.0% | . | 3.09* | 6.0 | 11.0 | 1.02
O=C1Nc2ccc(S(=O)(=O)N3CCOCC3)c3cccc1c23 | 2.0% | . | 4* | 4.0 | 0.0 | 1.11
Cc1cc(C(=O)Nc2sc3c(c2C#N)CCC(C)C3)cs1 (stereo not drawn) | 8.0% | i | 2.02* | 16.0 | 8.0 | 1.04
Cc1c(-c2ccc(F)cc2)nc(N)c(C#N)c1-c1ccco1 | 5.0% | i | 2.43* | 10.0 | 6.0 | 1.08
Cc1ccc(CNC(=O)c2cn(C3CCCC3)c(=O)c3c2c2ccccc2n3C)o1 | 11.0% | . | 2.12* | 2.0 | 19.0 | 1.05
CC(C)C(=O)Nc1cccc(-c2nc3ccccc3o2)c1 | 6.0% | i | 1.13 | 8.0 | 6.0 | 0.99
COc1ccc(OC)c2c(N3CC(C)OC(C)C3)cc(C(F)(F)F)nc12 (stereo not drawn) | 14.0% | i | 2.13* | 5.0 | 20.0 | 1
O=C(O)c1ccccc1C(=O)NCc1ccccc1 | 4.0% | i | 0.94 | 11.0 | 0.0 | 1.05
O=S(=O)(c1cccc(-c2cn3cc(Cl)ccc3n2)c1)N1CCOCC1 | 4.0% | i | 1.91 | 0.0 | 11.0 | 1.08
CCc1ccc2[nH]c(=O)c(CN(CCCN3CCOCC3)C(=O)Nc3cccc(Cl)c3)cc2c1 | 8.0% | i | 1.25 | 8.0 | 15.0 | 1
COc1ccc(-c2nc(C#N)c(NCc3ccc(F)cc3)o2)cc1OC | 17.0% | . | 3.92* | 13.0 | 20.0 | 1.06
COc1ccc(-c2nc(C#N)c(NCc3ccccc3Cl)o2)cc1 | 1.0% | i | 3.06* | 3.0 | 0.0 | 1.1
Cc1oc2c(O)c(O)ccc2c(=O)c1-c1cnn(-c2ccccc2)c1 | 3.0% | i | 1.07 | 8.0 | 1.0 | 1.06
CCCn1c(CCC(=O)O)ccc1-c1ccc(OC)cc1 | 8.0% | . | 3.5* | 10.0 | 6.0 | 1.03
COc1ccccc1N1CCN(C(=O)c2cnn3cccnc23)CC1 | 2.0% | i | 1.13 | 2.0 | 4.0 | 1.04
SMILES | NADH enzymes | Spn DPM-DC inh | Autofluor 339 | Spn MK inh | Spn PMK inh | A340 absorber
OCC1CCCN(Cc2ccc(-c3ccccc3)cc2)C1 (stereo not drawn) | 14.0% | i | 1.03 | 41.0* | 1.0 | 1.04
Cc1oc2nc(SCCCC(=O)NCCO)nc(N)c2c1C | 6.0% | i | 1.02 | 7.0 | 11.0 | 1.03
COc1ccc(-c2noc(CSc3nc(N)c(-c4ccccc4)c(=O)[nH]3)n2)cc1 | 4.0% | i | 1.12 | 9.0 | 3.0 | 1.02
c1ccc2c(c1)nc(N1CCOCC1)c1c3ccccc3[nH]c21 | 8.0% | . | 3.6* | 7.0 | 9.0 | 1.08
O=c1oc2c3c4c(cc2cc1-c1nc2ccccc2[nH]1)CCCN4CCC3 | 11.0% | . | 2.12* | 21.0 | 71.0* | 0.9
O=C(Oc1cccc(Br)c1)c1cccnc1 | 9.0% | i | 1.07 | 9.0 | 13.0 | 0.96
CCOC(=O)c1oc2ccccc2c1NC(=O)COc1ccc(F)cc1 | 16.0% | i | 3.89* | 8.0 | 15.0 | 1.05
COC(=O)CC(=O)CSc1nc2c(cc1C#N)CCC2 | 1.0% | . | 3.82* | 2.0 | 0.0 | 1.13
